Results from PubChem BioAssay.
A number with no mark means an inactive call. For part of these data: Entries with a potency or affinity are not part of this list. Activity calls are given as the source filed them. Unless noted, no rule for the calls is given here.

Assays:
[1] = antimalarial activity against Dd2 strain (AID 2302;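 active = growth inhibition above 50% at the single 2 µM test dose, taken to imply half-maximal potency below 2 µM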;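 also: 0% = DMSO untreated growth and 100% = chloroquine plus artemisinin killed control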); conditions: P. falciparum Dd2 in RBCs, LDH growth readout, 72 h; at 2 µM; hits give high values
[2] = molecular target: L-lactate dehydrogenase (Plasmodium falciparum (isolate CDC / Honduras)) (UniProt Q27743); assay: PfLDH activity inhibition – cell lysate, 3D7 strain, counter-screen for P. falciparum growth inhibition project (AID 2304);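 also: 0% = vehicle and 100% = reference inhibitor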; conditions: P. falciparum 3D7 crude extract, LDH APAD/NBT absorbance; at 2 µM; hits give high values
Sequence of L-lactate dehydrogenase (Plasmodium falciparum (isolate CDC / Honduras)) (Q27743 whole entry, looked up): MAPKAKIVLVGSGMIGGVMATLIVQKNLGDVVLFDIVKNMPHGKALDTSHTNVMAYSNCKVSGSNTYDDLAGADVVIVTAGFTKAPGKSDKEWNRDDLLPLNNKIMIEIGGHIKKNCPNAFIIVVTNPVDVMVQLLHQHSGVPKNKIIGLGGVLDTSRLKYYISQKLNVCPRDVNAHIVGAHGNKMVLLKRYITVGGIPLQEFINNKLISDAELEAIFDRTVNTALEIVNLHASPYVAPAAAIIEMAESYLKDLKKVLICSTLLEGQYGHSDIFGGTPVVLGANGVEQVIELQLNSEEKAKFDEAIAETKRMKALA

[3] = inhibition of 3D7 malaria parasite growth – strain 3D7 (AID 2306);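 also: 0% = DMSO wells and 100% = chloroquine plus artemisinin control wells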; conditions: P. falciparum 3D7 erythrocytic growth, LDH absorbance, 72 h; at 2 µM; hits give high values
[4] = molecular target: Calcium-dependent protein kinase 1 (Plasmodium falciparum (isolate 3D7)) (UniProt P62344); assay: PfCDPK1 kinase inhibitors, biochemical, TCAMS library (AID 1159585; cut-off not given, nearly all actives have IC50 up to about 0.98 µM;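 also: inhibitors leave more ATP so luminescence rises with inhibition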); conditions: recombinant PfCDPK1, Kinase-Glo ATP depletion luminescence
Sequence of Calcium-dependent protein kinase 1 (Plasmodium falciparum (isolate 3D7)) (P62344 whole entry, looked up): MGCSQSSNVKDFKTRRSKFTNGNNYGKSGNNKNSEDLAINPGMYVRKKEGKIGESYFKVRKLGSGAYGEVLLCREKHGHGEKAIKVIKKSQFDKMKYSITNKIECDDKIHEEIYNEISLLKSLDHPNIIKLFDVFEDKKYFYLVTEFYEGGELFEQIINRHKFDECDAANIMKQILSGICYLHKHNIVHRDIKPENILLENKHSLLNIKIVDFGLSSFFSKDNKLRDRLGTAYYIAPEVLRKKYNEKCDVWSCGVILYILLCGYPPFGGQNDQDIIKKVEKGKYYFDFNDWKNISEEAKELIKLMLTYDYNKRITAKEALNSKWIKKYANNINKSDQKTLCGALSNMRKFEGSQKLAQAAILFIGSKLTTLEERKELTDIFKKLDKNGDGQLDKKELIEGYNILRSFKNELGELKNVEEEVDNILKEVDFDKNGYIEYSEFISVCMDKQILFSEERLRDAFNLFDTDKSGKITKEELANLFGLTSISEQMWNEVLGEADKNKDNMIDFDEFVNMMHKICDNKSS

[5] = molecular target: Plasmodium falciparum protein kinase 6 (PK6, PF3D7_1337100) (UniProt Q8IDW1); assay: PfPK6 kinase inhibitors, biochemical, TCAMS library (AID 1159586); conditions: recombinant PfPK6, Kinase-Glo ATP depletion luminescence
Sequence of Plasmodium falciparum protein kinase 6 (PK6, PF3D7_1337100) (Q8IDW1 1-305): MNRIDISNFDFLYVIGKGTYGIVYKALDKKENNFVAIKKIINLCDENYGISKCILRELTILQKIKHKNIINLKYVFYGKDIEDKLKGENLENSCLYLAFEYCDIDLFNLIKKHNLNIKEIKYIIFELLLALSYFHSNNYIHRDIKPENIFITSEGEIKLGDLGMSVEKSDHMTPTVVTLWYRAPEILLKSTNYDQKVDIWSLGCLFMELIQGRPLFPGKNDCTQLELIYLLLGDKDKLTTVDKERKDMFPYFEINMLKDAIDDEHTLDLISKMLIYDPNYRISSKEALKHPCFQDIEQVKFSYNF

[6] = molecular target: Protein kinase 7 (PK7), Plasmodium falciparum 3D7 (PF3D7_0213400) (UniProt Q7YTF7); assay: inhibition of Plasmodium PK7 catalytic activity – biochemical, TCAMS antimalarial set, Kinase-Glo luminescence (AID 1159587); conditions: recombinant PfPK7, Kinase-Glo ATP depletion luminescence
Sequence of Protein kinase 7 (PK7), Plasmodium falciparum 3D7 (PF3D7_0213400) (Q7YTF7 1-343): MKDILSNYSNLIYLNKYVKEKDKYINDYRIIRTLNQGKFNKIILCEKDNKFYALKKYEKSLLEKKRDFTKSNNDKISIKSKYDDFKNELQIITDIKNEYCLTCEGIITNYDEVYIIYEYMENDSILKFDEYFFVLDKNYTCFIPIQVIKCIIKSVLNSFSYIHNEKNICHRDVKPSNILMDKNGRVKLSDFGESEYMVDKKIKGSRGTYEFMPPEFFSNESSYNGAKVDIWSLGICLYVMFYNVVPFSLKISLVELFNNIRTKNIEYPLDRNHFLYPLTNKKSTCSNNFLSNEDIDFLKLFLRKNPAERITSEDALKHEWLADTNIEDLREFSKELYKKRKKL

[7] = molecular target: Calcium-dependent protein kinase 4 (Plasmodium falciparum (isolate 3D7)) (UniProt Q8IBS5); assay: PfCDPK4 kinase inhibitors, biochemical, TCAMS library (AID 1159588; cut-off not given, nearly all actives have IC50 up to about 0.91 µM); conditions: recombinant PfCDPK4, Kinase-Glo ATP depletion luminescence
Sequence of Calcium-dependent protein kinase 4 (Plasmodium falciparum (isolate 3D7)) (Q8IBS5 whole entry, looked up): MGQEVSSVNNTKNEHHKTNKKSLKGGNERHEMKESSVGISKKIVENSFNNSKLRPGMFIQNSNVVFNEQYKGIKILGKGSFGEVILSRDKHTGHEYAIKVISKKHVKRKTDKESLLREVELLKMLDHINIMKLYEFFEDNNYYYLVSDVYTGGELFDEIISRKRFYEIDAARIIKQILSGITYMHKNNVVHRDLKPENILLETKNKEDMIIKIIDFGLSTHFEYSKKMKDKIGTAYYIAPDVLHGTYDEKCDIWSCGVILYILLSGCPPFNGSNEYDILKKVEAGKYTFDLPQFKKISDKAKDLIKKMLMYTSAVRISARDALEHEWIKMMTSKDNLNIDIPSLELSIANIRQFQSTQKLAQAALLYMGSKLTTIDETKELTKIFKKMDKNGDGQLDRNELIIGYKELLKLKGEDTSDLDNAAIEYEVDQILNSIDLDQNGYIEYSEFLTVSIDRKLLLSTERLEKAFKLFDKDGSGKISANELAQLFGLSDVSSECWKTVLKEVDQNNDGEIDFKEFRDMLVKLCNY

Row | SMILES | growth inhibition [1] | inhibition [2] [%] | growth inhibition [3] | outcome [4] | outcome [5] | outcome [6] | outcome [7]
1 | COc1ccccc1-c1nc2c(ccc3nc(N)nc(N)c32)[nH]1 | 93% (active) | 2 | 101% (active) | inactive | inactive | inactive | inactive
2 | COc1cccc(Cn2ccc3c4c(N)nc(N)nc4ccc32)c1 | 96% (active) | -2 | 99% (active) | inactive | inactive | inactive | inactive
3 | CCCCN(CCCC)Cc1cc(N(C)c2ccc([N+](=O)[O-])cn2)ccc1O | 98% (active) | 7 | 98% (active) | inactive | inactive | inactive | inactive
4 | CCOC(=O)N1CCN(CCCCCNc2cc(C)nc(/N=C(\N)Nc3ccc(Cl)cc3)n2)CC1 | 0% | -1 | 101% (active) | inactive | inactive | inactive | inactive
5 | Nc1nc(N)c2c(Oc3cccc(Cl)c3)cccc2n1 | 7% | -7 | 97% (active) | inactive | inactive | inactive | inactive
6 | CC(=O)Nc1ccc(OCCCCCOc2ccc(NC(C)=O)cc2Cl)c(Cl)c1 | 0% | -7 | 93% (active) | inactive | inactive | inactive | inactive
7 | COc1cccc2c(O)c(CNC3CCCCC3)ccc12 | 98% (active) | 3 | 100% (active) | inactive | inactive | inactive | inactive
8 | CCN(CC)c1ccc2nc(N)nc(N)c2c1 | -2% | 2 | 93% (active) | inactive | inactive | inactive | inactive
9 | CCCCCCCc1c(C)[nH]c2ccc(F)cc2c1=O | 96% (active) | -5 | 98% (active) | inactive | inactive | inactive | inactive
10 | Cc1c(Cc2ccc(C(C)C)cc2)cnc2nc(N)nc(N)c12 | -3% | 6 | 97% (active) | inactive | inactive | inactive | inactive
11 | CC1CCN(Cc2c(O)ccc3c(CN4CCC(C)CC4)c(O)ccc23)CC1 | 86% (active) | -3 | 102% (active) | inactive | inactive | inactive | inactive
12 | c1ccc2c(c1)cc(CNCCCN1CCN(CCCNCc3cc4ccccc4c4ccccc34)CC1)c1ccccc12 | 98% (active) | 2 | 101% (active) | inactive | inactive | inactive | inactive
13 | COc1ccc2c(c1CNCCCCCCNCc1c(OC)ccc3c1CCCC3)CCCC2 | 7% | 6 | 94% (active) | inactive | inactive | inactive | inactive
14 | Cc1[nH]c(C)c(-c2ccc(Cl)cc2)c(=O)c1I | 96% (active) | -5 | 93% (active) | inactive | inactive | inactive | inactive
15 | O=c1c2ccc(Sc3ccccn3)cc2n(-c2ccccc2)c2cc(Sc3ccccn3)ccc12 | 70% (active) | -3 | 89% (active) | inactive | inactive | inactive | inactive
16 | COc1ccc2nc3cc(Cl)ccc3c(Nc3ccc(Oc4ccc(Nc5c6ccc(Cl)cc6nc6ccc(OC)cc56)cc4)cc3)c2c1 | 93% (active) | 7 | 86% (active) | inactive | inactive | inactive | inactive
17 | Oc1cc2ccccc2cc1CNC1CCCCC1 | 89% (active) | -9 | 98% (active) | inactive | inactive | inactive | inactive
18 | Cc1[nH]c(C)c(-c2ccc(Oc3ccccc3)cc2)c(=O)c1Br | 97% (active) | 1 | 96% (active) | inactive | inactive | inactive | inactive
19 | c1ccc2c(NCCOCCNc3c4ccccc4nc4ccccc34)c3ccccc3nc2c1 | -1% | 5 | 94% (active) | inactive | inactive | inactive | inactive
20 | CCCCCCCCCC(=O)NCC1CC(Br)=NO1 (stereo unspecified) | 42% | -7 | 87% (active) | inactive | inactive | inactive | inactive
21 | Cc1cc(=O)c(-c2ccc(S(=O)(=O)c3ccc(Cl)cc3)cc2)c(C)[nH]1 | 80% (active) | 4 | 92% (active) | inactive | inactive | inactive | inactive
22 | CCCCc1nc2nc(N)nc(N)c2cc1CCC | -3% | -1 | 97% (active) | inactive | inactive | inactive | inactive
23 | NC(N)=NC(=O)Nc1cc(F)c(Cl)c(Cl)c1 | 101% (active) | 2 | 101% (active) | inactive | inactive | inactive | inactive
24 | Nc1nc(N)c2c(ccc3c2ccn3Cc2ccc(Br)cc2)n1 | 98% (active) | -13 | 101% (active) | inactive | inactive | inactive | inactive

Row | SMILES | growth inhibition [1] | inhibition [2] [%] | growth inhibition [3] | outcome [4] | outcome [5] | outcome [6] | outcome [7]
25 | CC(C)Cn1cc2c(ccc3nc(N)nc(N)c32)n1 | 2% | -2 | 97% (active) | inactive | inactive | inactive | inactive
26 | CCCc1cc2c3c(N)nc(N)nc3ccc2n1CC | 6% | -1 | 96% (active) | inactive | inactive | inactive | inactive
27 | CCCCNCc1ccc(OCc2cccc(COc3ccc(CNCCCC)cc3I)c2)c(I)c1 | 13% | 6 | 87% (active) | inactive | inactive | inactive | inactive
28 | CCc1ccc(Cc2cnc3nc(N)nc(N)c3c2C)cc1 | -1% | 0 | 97% (active) | inactive | inactive | inactive | inactive
29 | CC(=NNC(=S)NCCc1ccccn1)c1ccccn1 | 95% (active) | -3 | 100% (active) | inactive | inactive | inactive | inactive
30 | COc1cc(Cc2cnc(N)nc2N)cc(OCCCCc2ccc([N+](=O)[O-])cc2)c1OC | 4% | -10 | 88% (active) | inactive | inactive | inactive | inactive
31 | CCN(CC)CCNc1cc(C)nc(/N=C(\N)Nc2ccc(Cl)cc2)n1 | 0% | 3 | 101% (active) | inactive | inactive | inactive | inactive
32 | CCOc1cc(OCC)c2ccccc2c1CNCCCCCCNCc1c(OCC)cc(OCC)c2ccccc12 | 89% (active) | 2 | 101% (active) | inactive | inactive | inactive | inactive
33 | CC(C)c1ccc(Cn2cc(-c3ccncc3)c3cc(OCc4ccccc4)ccc32)cc1 | 88% (active) | -1 | 99% (active) | inactive | inactive | inactive | inactive
34 | CCCc1cc(Cc2cnc(N)nc2N)c2cccnc2c1OC | 3% | 2 | 98% (active) | inactive | inactive | inactive | inactive
35 | CCNC(=O)CCc1cccc(Br)c1 | 54% (active) | 6 | 89% (active) | inactive | inactive | inactive | inactive
36 | COc1ccc(Cc2cnc(N)nc2N)cc1OCCCOc1ccccc1 | 4% | 6 | 91% (active) | inactive | inactive | inactive | inactive
37 | CN(C)C(=S)N=Nc1c(O)[nH]c2ccccc12 | 96% (active) | 2 | 95% (active) | inactive | inactive | inactive | inactive
38 | c1ccc(CN2CCN(CCCCNc3c4ccccc4nc4ccccc34)CC2)cc1 | 101% (active) | -6 | 102% (active) | inactive | inactive | inactive | inactive
39 | CN(C)S(=O)(=O)n1ncc2c3c(N)nc(N)nc3ccc21 | 0% | -4 | 96% (active) | inactive | inactive | inactive | inactive
40 | Cc1[nH]c(C)c(-c2ccc(Oc3ccc(Cl)cc3)c(Cl)c2)c(=O)c1Br | 96% (active) | -1 | 97% (active) | inactive | inactive | inactive | inactive
41 | Nc1ncc(-c2ccc(S(=O)(=O)Nc3ccc(C(=O)N[C@@H](CCC(=O)O)C(=O)O)cc3)cc2)c(=O)[nH]1 | 0% | -3 | 99% (active) | inactive | inactive | inactive | inactive
42 | COc1ccc2c(c1CCNCCCCNCCc1c(OC)ccc3c1CCCC3)CCCC2 | 25% | 7 | 101% (active) | inactive | inactive | inactive | inactive
43 | Cn1c(=N)cc(-c2cccc(I)c2)c2c(=O)[nH]c(N)nc21 | 75% (active) | 6 | 89% (active) | inactive | inactive | inactive | inactive
44 | Nc1nc(N)c2cc(Cc3ccccc3Cl)cnc2n1 | -2% | 4 | 93% (active) | inactive | inactive | inactive | inactive
45 | Cc1nc2ccc(S(=O)(=O)Nc3ccc(C(=O)N[C@@H](CCC(=O)O)C(=O)O)cc3)cc2c(=O)[nH]1 | 2% | 7 | 94% (active) | inactive | inactive | inactive | inactive
46 | COc1ccc(-c2cnc(N)nc2N)cc1Cl | 1% | 4 | 84% (active) | inactive | inactive | inactive | inactive
47 | Cc1nc(C)c(-c2ccc(Oc3ccc(OC(F)(F)F)cc3)cc2)c(OC(=O)c2ccccc2)c1Cl | 97% (active) | 2 | 97% (active) | inactive | inactive | inactive | inactive
48 | Nc1nc(N)c2c(Sc3ccc(F)cc3)cccc2n1 | -3% | 3 | 88% (active) | inactive | inactive | inactive | inactive
